Only some compounds are listed: those with a hit (about 5.1% of all), similar ones and a draw of the others.
NPSR antag: neuropeptide S receptor (human) antagonism, cAMP | Q6W5P4 | CHO-NPSR cells, cAMP TR-FRET, antagonist mode | Potency, µM (series often up to 38.3 µM), for the others: at the top dose activity change, negative = inhibition, usual class: inhibitors | actives 1% (n = 220,000); also: potency is read from the fitted curve at half-maximal effect; nearly all actives have a fitted effect of over 50% in size
Target sequence (Q6W5P4 whole entry, looked up): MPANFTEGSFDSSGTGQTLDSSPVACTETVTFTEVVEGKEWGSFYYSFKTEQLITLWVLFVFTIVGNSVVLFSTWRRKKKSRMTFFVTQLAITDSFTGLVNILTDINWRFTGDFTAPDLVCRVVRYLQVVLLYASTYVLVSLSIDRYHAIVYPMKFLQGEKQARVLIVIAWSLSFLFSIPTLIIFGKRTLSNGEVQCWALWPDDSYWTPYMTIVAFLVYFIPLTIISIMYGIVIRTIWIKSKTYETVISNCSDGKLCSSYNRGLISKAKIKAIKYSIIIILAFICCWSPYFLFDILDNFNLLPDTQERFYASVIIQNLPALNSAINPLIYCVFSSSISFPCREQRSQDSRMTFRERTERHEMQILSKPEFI
Tau ThT inhib: blocks human tau fibril formation measured by thioflavin T; P10636; recombinant tau K18 P301L, heparin-induced fibrillization, ThT fluorescence; AID 1460; actives 2.1% (n = 270,000); Potency, µM (top dose mostly 57.4 µM), for the others: at the highest dose activity, negative = inhibition, usual class: inhibitors; also: potency is read from the fitted curve at half-maximal effect; nearly all actives have a fitted effect of over 55% in size
Target sequence (P10636 561-689 P618L limits assumed): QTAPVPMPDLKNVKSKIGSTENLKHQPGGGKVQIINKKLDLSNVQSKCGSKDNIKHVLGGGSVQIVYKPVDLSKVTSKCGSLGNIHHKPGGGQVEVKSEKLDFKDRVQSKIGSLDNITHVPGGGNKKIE
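Fibril formation assay: tau K18 P301L at 15 uM with trace Alexa 594 label, heparin inducer 20 uM, pH 7 sodium acetate buffer, 37 C for 6 hr; endpoint ThT signal.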
Tau fluor cs: counter-screen for tau fibril formation inhibitors. tau K18 P301L Alexa594 fluorescence, heparin fibrillization. Potency, µM (top dose mostly 57.7 µM), for the others: top-dose activity change, negative = decrease. actives 0.93% (n = 280,000). AID 1463; also: potency is read from the fitted curve at half-maximal effect; nearly all actives have a fitted effect of over 55% in size
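Human tau K18 P301L (15 uM unlabeled, 0.24 uM Alexa 594-labeled) in 100 mM sodium acetate pH 7 with 20 uM heparin, 6 hr at 37 C. ThT 30 uM added, 1 hr ambient; Alexa 594 FP and total fluorescence read at 555/632 nm.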
KDM4E inh: JMJD2E (human) inhibition | B2RXH2 | JMJD2E catalytic domain, FDH-coupled NADH fluorescence (FDH is formaldehyde dehydrogenase) | Potency, µM (highest dose often 57.1 µM), inactives show top-dose activity change, negative = inhibition, hits mostly inhibitors | actives 1.6% (n = 230,000); active = well fitted inhibition curve with a large enough effect, not every such curve was filed as active; inconclusive = small, poorly fitted or top-dose-only effect, or another doubt; inactive = no such curve, though single readings can be large or run the other way;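 also: potency is read from the fitted curve at half-maximal effect; 0% = wells with enzyme and -100% = buffer wells without enzyme; nearly all actives have a fitted effect of over 50% in size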
Tau FP inhib: blocks human tau fibril formation measured by polarization. actives 0.39% (n = 280,000). Potency, µM (highest dose often 57.7 µM), inactives show top-dose activity, negative = inhibition, most hits filed as inhibitors. K18 P301L tau heparin fibrillization, Alexa594 FP, 6 h; also: potency is read from the fitted curve at half-maximal effect; nearly all actives have a fitted effect of over 55% in size
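Recombinant K18 P301L […], labeled with Alexa 594 at 0.24 uM over 15 uM unlabeled; heparin inducer 20 uM final; 37 C, 6 hr; FP endpoint.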
PNC inhibitor: inhibitors of perinucleolar compartment assembly; PC3M PTB-GFP, PNC prevalence imaging, 16 h; hits give low values; activity change (PNC), negative = inhibition, % at 10 µM; actives 3.1% (n = 140,000); AID 2417;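 active = readout at or below -70, meaning at least 70% loss of cells showing the perinucleolar compartment, a nuclear body marking cancer cells; inconclusive = readout between -30 and a set limit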;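 also: plate controls were DMSO wells for no effect and camptothecin positive control wells for full effect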
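PC3M cells stably expressing PTB-GFP, 750–1000 cells/well, treated 16 h at 37 °C with compound (23 nl of library stock), in duplicate. After paraformaldehyde fixation and Hoechst stain, imaged at 20x; PNC prevalence scored by image analysis.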
* = called active by the depositor; ? = inconclusive; · = no result given; ! = not confirmed by another sample; [ ] = another dose, or the depositor's remark. Unless noted, calls follow the shape of the dose curve; as a rule, active = well fitted curve in the direction sought with a large enough effect; inconclusive = small, poorly fitted or top-dose-only effect, or another doubt; inactive = no such curve, though single readings can be large; an effect the other way counts as inactive or inconclusive. Unless noted, % is scaled to controls: 0 for no effect and ±100 for the full control effect.

SMILES	NPSR antag	Tau ThT inhib	Tau fluor cs	KDM4E inh	Tau FP inhib	PNC inhibitor
CN(C)c1ccc(C(=O)Nc2nc3c(s2)CCCC3)cc1	-50%	7.9µM*	?	?	5%	-8
Nc1nonc1C(=O)NCCN=Cc1ccccc1O	1%[46.1 µM]	2%	0%	5%	-5%	17
O=C1CC(c2ccc(O)cc2)Oc2cc(O)cc(O)c21 (centres undefined)	-21%	-16%	-23%	-5%	3%	-20
Cc1ccc(Cl)cc1Nc1nc(-c2sc(NC(=O)c3ccco3)nc2C)cs1	-13%[46.1 µM]	?	?	25µM*	-1%	18
Cc1[nH]n(-c2ccccc2)c(=O)c1N=Nc1nccs1	-14%[46.1 µM]	13µM*	-28%	?	8%	-2
COc1ccc(C(=O)/C=C/c2cccs2)c(OC(=O)c2cccc([N+](=O)[O-])c2)c1	6%[46.1 µM]	4µM*	?	10%	9%	9
COc1ccc(-n2c(C)c3c(OC)cccc(=O)c3c2C)cc1	-5%[46.1 µM]	18µM*	-23%	-3%	?	4
COc1cc(/C=N/N2CCOCC2)ccc1OCc1ccccc1	9%	?	-16%	-1%	7%	·
COc1ccc(NC(=O)c2cnn(-c3ccc(C)cc3)c2-n2cccc2)cc1Cl	·	-8%	?	·	-13%	·
Cc1cc(O)c(C(C[N+](=O)[O-])c2ccc(Cl)cc2Cl)c(=O)o1 (centres undefined)	-13%[46.1 µM]	28µM*	-22%	7%	?	30
COc1ccc(/C=N/NC(=O)c2ccc(C)cc2)cc1CN1CCN(c2ccc(F)cc2)CC1	-17%[46.1 µM]	-20%	?	1%	-1%	?
CSc1ncc(CN2CCc3c([nH]c4ccccc34)C2c2cccc(O)c2)cn1 (centres undefined)	44%	-18%	16µM*[quencher]	?	2%	·
Cc1ccc(-c2cn3c(n2)sc2cc(C(=O)NCCCc4ccccc4)ccc23)c(C)c1	·	11%	-14%	·	-8%	·
CC(=O)c1ccc(N2CCC(c3cc(-c4ccc(Cl)cc4Cl)n[nH]3)CC2)c([N+](=O)[O-])c1	-28%[46.1 µM]	13µM*	?	-12%	?	?
Cc1sc2nc(SCC(=O)NCc3ccco3)n(-c3ccccc3)c(=O)c2c1C	?	6%	-1%	?	0%	-84*
COC(=O)c1ccc(N/N=C/c2cc([N+](=O)[O-])cc(OC)c2O)cc1	26%	?	?	-1%	13%	·
N#C/C(=C(/O)c1cc2ccccc2o1)c1nc2ccccc2s1	27%	6.3µM*	?	3%	?	·
O=[N+]([O-])c1cc(/C=N/N/C(=N/c2ccccn2)c2ccccn2)ccc1O	-41%	?	-13%	18µM*	-11%	·
O=C1C(c2ccnc3ccccc23)=C(O)c2ccccc21	1%[46.1 µM]	?	3%	-1%	-1%	367
Cc1ccc(S(=O)Cc2nc(-c3ccc(C(=O)NC(C)c4ccccc4)cc3)oc2C)cc1 (centres undefined)	·	?	0%	·	6%	·
Cc1cc(Cl)ccc1OC(C)C(=O)Nc1ccccc1N1CCOCC1 (centres undefined)	?	?	-11%	-5%	3%	-104*
COc1ccc(CCNC(C)=O)cc1	-6%[46.1 µM]	-6%	-2%	6%	0%	-30
Cc1ccc(-c2nnc3n2N=C(c2ccc(Br)cc2)CS3)cc1	-3%[46.1 µM]	-2%	0%	-2%	-4%	-106*
NC(N)=N/N=C/c1cccc([N+](=O)[O-])c1O	-14%	-2%	-8%	1%	0%	·
CC1=NNC(=O)/C1=C\c1cn(-c2ccccc2)nc1-c1ccc(Cl)cc1	2.5µM*	?	-17%	0%	0%	54
COc1ccc(NC(=O)c2cc(-c3ccccc3F)no2)cc1	·	2%	-16%	·	-8%	·
CCCCOC(=O)Nc1ccc(S(=O)(=O)Nc2nc(C)cc(C)n2)cc1	-5%[46.1 µM]	1%	6%	-10%	6%	-25
